Source: PubChem
HCV inh = blocks hepatitis C virus | hit rate 3.4% among 340,000 | AID 651820 | Potency, µM (highest dose often 41.8 µM), for inactives: top-dose activity change, negative = inhibition, most hits filed as inhibitors | Huh7.5.1 HCVcc-Cre infection, luciferase reporter, 44 h; further: potency means the concentration at half of the fitted maximal effect
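Infectious HCV cell culture screen: compound-treated cells (1,000/well, pre-plated 4 h) are infected with HCVcc-Cre at roughly 0.5 moi and grown 44 h. Infection is quantified by luciferase signal after 15 min substrate incubation at room temperature.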
Pf growth 96h = P. falciparum growth inhibition at 96 hours; hit rate 6.9% among 320,000; P. falciparum luciferase reporter growth, 96 h; AID 504834; Potency, µM (titrated, usually from 28.7 µM), without a hit: at the highest dose activity change, negative = inhibition, usual class: inhibitors; further: potency means the concentration at half of the fitted maximal effect
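Infected RBCs, 2% Hct / 0.05% parasitemia final; luciferase-reporter P. falciparum; cpd 96 h, 37 C, 5% CO2; luciferase detection reagent; luminescence.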
HCMV inh = blocks human cytomegalovirus replication | hit rate 4.5% among 410,000 | activity change, negative = inhibition, % at 57.5 µM | HFF cells, HCMV-luciferase reporter, 72 h; active compounds read low; in the data active means activity change below about -60%; inconclusive means no clear call, values can overlap the other calls; inactive means above about -39%
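HFF cells seeded 16 h at 37C, treated with compounds, infected with luciferase-reporter HCMV at MOI 1 PFU/cell; luciferase read at 72 h post infection, normalized to buffer-only and Salinomycin controls.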
Pf growth 48h = P. falciparum growth inhibition at 48 hours (one generation) | hit rate 5.9% among 310,000 | P. falciparum luciferase growth in erythrocytes, 48 h | AID 504832 | Potency, µM (top dose mostly 28.7 µM), for the others: at the top dose activity change, negative = inhibition, hits mostly inhibitors; further: potency means the concentration at half of the fitted maximal effect
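First compound was added to culture medium, then infected red cells at 0.1% parasitemia and 2% hematocrit (final). After incubation at 37 C under 5% CO2, luciferase detection reagent was dispensed and light output recorded.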
Active calls of the source: *; ? = inconclusive; . = no result given; + = active, no number; [ ] = remark or other dose. Shown are actives, neighbours in structure and some others; about 13% of the full set was active somewhere. Unless noted, the call rests on the fitted dose curve; in most records, active means well fitted inhibition curve with a large enough effect; inconclusive means small, poorly fitted or top-dose-only effect, or another doubt; inactive means no such curve, though single readings can be large or run the other way. On the % scale 0 is the no-effect control and ±100 the full control effect.

SMILES | HCV inh | Pf growth 96h | HCMV inh | Pf growth 48h
COc1ccc(Nc2cc(C)nc3ncnn23)c(OC)c1 | 23% | 2.9µM* | 76 | .
O=C(Cc1cccc2ccccc12)N/N=C/c1ccc(Sc2nc3ccccc3s2)o1 | 10µM* | ? | -31 | ?
O=c1[nH]c(C2CCN(S(=O)(=O)c3ccc4c(c3)OCCO4)CC2)nc2c1nnn2Cc1cccc(F)c1 | 27% | -5% | -39 | ?
COc1ccc(OC)c(NS(=O)(=O)c2ccc3[nH]c(=O)[nH]c3c2)c1 | . | . | -102* | .
Cc1ccc(-c2nnc(N3CCOCC3)c3ccccc23)cc1S(=O)(=O)NCC1CCCO1 (centres undefined) | -6% | -22% | -95* | 8.3µM*
COC(=O)c1ccc2nc(C)cc(Nc3ccccc3C)c2c1 | ? | ? | 22 | ?
CCc1ccc(-c2[nH]nc3nc(-c4ccc(OC)cc4)cc(C(=O)NCCCOC)c23)cc1 | . | . | -11 | .
COC(=O)[C@@]12C[C@@H](CC(=O)N3CCCCC3)C(=O)N(Cc3ccco3)C1=CCC(C)(C)C2 | . | . | -27 | .
CN(C)c1ccc(C(CNC(=O)c2ccc(C(C)(C)C)cc2)N2CCOCC2)cc1 (centres undefined) | . | . | -23 | .
CCOC(=O)C(NC(=O)c1ccc(F)cc1)(Nc1sc2c(c1C(N)=O)CCC2)C(F)(F)F (centres undefined) | 4% | ? | ? | ?
O=c1c(Cl)c(N2CCN(S(=O)(=O)c3ccccc3)CC2)cnn1-c1ccccc1 | -1% | 166% | -16 | 0%
O=c1[nH][nH]cc1C=Nc1cc(Cl)ccc1O | -25% | 6.6µM* | -3 | ?
Cc1ccc2c(c1)C1CN(C)CCC1N2C(=O)Nc1cccc(Cl)c1 (centres undefined) | ? | ? | -6 | ?
COc1ccc(Cl)cc1NC(=O)c1cc2nc(-c3ccc(C)cc3)cc(C(F)(F)F)n2n1 | . | . | -23 | .
CC1CCCCN1CCCOC(=O)c1ccccc1 (centres undefined) | . | -4% | . | -13%
CCN(CC)CCCNC(=O)c1sc2nc(-c3ccc(F)cc3)cn2c1C | ? | 13µM* | 34 | .
CCN(CC)S(=O)(=O)c1cc(NC(=O)C(C)Nc2ccccc2N2CCOCC2)ccc1C (centres undefined) | ? | 7.4µM* | -33 | ?
Clc1ccc(Cn2cnc3ccccc32)cc1 | ? | 2% | -70* | ?
COCCc1nn2c(=O)cc(COC(=O)COc3ccc(F)cc3)nc2s1 | . | . | 4 | .
COc1ccc(-c2ccc3c(c2)c(C#Cc2ccsc2)c(-c2cc(OC)cc(OC)c2)n3C)cc1 | 24% | . | 10 | .
CCc1ccc(-n2c(SCC(=O)Nc3cccc(S(=O)(=O)NC4=NCCCCC4)c3)nc3ccccc3c2=O)cc1 | ? | ? | -26 | ?
C#Cc1ccc(-n2nc3ccccc3c2OC)cc1 | . | . | 25 | .
Cc1ccc(S(=O)(=O)N(C(=O)c2ccncc2)c2ccc(OC(=O)c3ccncc3)c3ccccc23)cc1 | ? | 9.3µM* | -29 | 10µM*
CC(C)COc1ccc(C(=O)NCC2(N3CCN(C)CC3)CCCCC2)cc1 | . | . | 0 | .
CC(=O)NC12CC3CC(C1)CC(C(=O)Oc1ccc(N(C)S(=O)(=O)c4cc(C)ccc4C)cc1)(C3)C2 | ? | 13µM* | -13 | ?
SMILES | HCV inh | Pf growth 96h | HCMV inh | Pf growth 48h
O=C(NCCN1CCC(n2c(=O)[nH]c3ccccc32)CC1)c1ccc(F)cc1 | . | . | -5 | .
COc1ccc(-c2ccc(=O)n(CC(=O)Nc3ccc(OC)c(OC)c3)n2)cc1 | . | . | + | .
O=C(Nc1ccc(Br)cc1F)c1cc(S(=O)(=O)NC2CCCC2)ccc1F | . | . | 27 | .
O=C(COc1ccc(Cl)cc1)Nc1ccc(C(=O)NCc2cccnc2)cc1 | 13µM* | -11% | . | -13%
Cc1nc(CCNC(=O)CC2C(=O)NCCN2Cc2ccccc2)sc1C (centres undefined) | 12% | ? | 20 | 20%
Cc1noc(C)c1COc1ccc(C(=O)Nc2ncccc2O)cc1 | 13% | ? | ? | 7.4µM*
Cc1ccccc1NC(=S)N(C)Cc1cn(C)c2ccccc12 | 1% | 66% | -70* | ?
